# From PubChem BioAssay
# Sampled rows, rich in hits. Any-hit rate of the full collection: about 1.1%.
# VLA-4 inh: inhibition in a human VLA-4 binding assay | 0.2% of 330,000 active | inhibition, % (about 7 µM as worked out from the volumes in the protocol) | VLA-4 expressing cells, ligand binding flow cytometry | P13612; in the data active = inhibition above about 50%
# CaV13 FRET inh: Disruptors of the CACNA1D IQ motif to Ca2+-dependent inactivation inhibitor domain association, primary screening, Förster resonance energy transfer in intact living … | HEK cells, CFP/YFP FRET ICDI-IQ, plate reader, 10 min; percent FRET-ratio fall versus neutral wells | inhibition, % at 12.3 µM | 0.098% of 340,000 active | AID 743397;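 active = mean replicate inhibition of at least 30% and at least 1% of replicates passing that level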
# Granule exo inh: lytic granule exocytosis inhibition. TALL-104 LAMP-1 surface exposure, flow cytometry; cells stimulated with thapsigargin and PMA. inhibition, % at 10 µM. 0.66% of 360,000 active. AID 651702;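 active = inhibition above about 55%, limit read from the data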
# ABCB6 inh 2: inhibitors of human ABC transporter ABCB6; Q9NP58; K562-ABCB6 porphyrin accumulation, flow cytometry, 1 h; active compounds read low; fluorescence ratio to DMSO, % at 10 µM; 0.19% of 360,000 active;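 active = fluorescence ratio to DMSO below 75%, the collection mean minus 3 SD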;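 also: signal is porphyrin accumulated inside mitochondria; lower ratio means ABCB6 inhibition with less porphyrin fluorescence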
# VLA-4 mod pick: human VLA-4 allosteric modulation in cherry picked compounds | shares compounds with VLA-4 inh | U937 cells, HUTS-21 LIBS mAb binding, flow cytometry; LDV ligand present at threefold Kd | inhibition, % at 6.7 µM | 2% of 1,300 active | AID 2813; in the data active = inhibition above about 40%
# A number is an active result; - = inactive; . = no result given.
SMILES,VLA-4 inh,CaV13 FRET inh,Granule exo inh,ABCB6 inh 2,VLA-4 mod pick
COc1ccccc1CNC(=O)C(C)NS(=O)(=O)c1ccccc1 (stereo not given),-,.,-,-,-
O=C(CCSc1ccc(Br)cc1)c1ccc(O)cc1,-,-,-,-,-
CCCCCCCCN1C(=O)[C@@H](CC(=O)NCc2ccc(OC)c(OC)c2)C[C@@]2(C(=O)OC)C1=C[C@H](C1CCCC1)O[C@@H]2C,.,-,.,.,.
Cc1cc(NC(=O)CSc2nc(-c3ccco3)cc(C(F)(F)F)n2)n(-c2ccccc2)n1,-,.,-,-,.
CC(NC(=O)/C(C#N)=C/c1ccco1)c1ccccc1 (stereo not given),-,-,-,-,.
COc1ccc(-c2noc(CCC(=O)NCCCN3CCN(c4ccc(F)cc4)CC3)n2)cc1,57,-,-,-,-
CCN(CC)C(=O)c1cc(-c2ccc3c(c2)OCO3)on1,55,-,-,-,-
COc1cc2c(C#N)c(N3CCCC3)nc(N)c2c(N)n1,-,-,-,-,.
Cc1ccc(CC#N)c(-c2c(CC#N)ccc(C)c2C)c1C,.,-,-,-,.
COc1ccccc1CNC(=O)CN(C)S(=O)(=O)c1ccc(F)cc1,-,-,-,-,-
CC(=O)[C@@]1(O)CC[C@H]2[C@@H]3CCC4=CC(=O)CC[C@]4(C)[C@H]3[C@@H](O)C[C@@]21C,53,-,-,-,-
COc1ccc(NC(=O)C2C(c3ccccc3)C2(Cl)Cl)cc1 (stereo not given),-,-,-,-,.
CCn1c(-c2ccc(-c3ccccc3)cc2)c[nH]c1=S,93,.,-,.,-
COC(=O)c1ccc(N2CCN(c3ccccc3)CC2)c(N)c1,-,-,-,-,-
COc1ccccc1CC(=O)NNC(=O)CN(C)S(=O)(=O)c1ccc(Cl)cc1,-,-,-,-,.
COc1cccc(C2CC(=O)Nc3cc4c(cc32)OCCO4)c1OC(C)C (stereo not given),-,-,-,-,-
CCN(CC)c1ccc(CNc2ccc3c(c2)ncn3C(C)(C)C)cc1,54,-,-,-,-
Cc1ccc(SC[C@H](CC(C)C)N2CCN(CCc3ccccc3)CCC2=O)cc1,.,-,-,-,.
Cc1ccc(C(=O)c2cc([N+](=O)[O-])ccc2N2CCOCC2)c(C)c1,-,.,-,-,50
Cc1ccc(-c2csc(C(O)c3cccc(Cl)c3)n2)cc1C (stereo not given),.,-,-,-,.
CN(C)c1ccc(-c2ccnc3c2CC(C)(C(=O)Nc2ccc(Cl)cc2)O3)cc1 (stereo not given),.,-,-,-,.
CCOc1ccc(N(CC(=O)Nc2ccc(OC)cc2)S(=O)(=O)c2c(C)[nH]c(=O)[nH]c2=O)cc1,57,-,-,-,-
CCOC(=O)C(C)(C)CC#CCN(CC#Cc1ccccc1)S(=O)(=O)c1ccc(C)cc1,.,-,.,.,.
COc1ccc(CN(C)Cc2cc(=O)oc3cc(C)c(C(C)C)cc23)cc1OC,-,-,-,-,.
O=C1Nc2ccc(Br)cc2/C1=C/C(=O)c1ccc2c(c1)OCO2,-,-,-,-,.
SMILES,VLA-4 inh,CaV13 FRET inh,Granule exo inh,ABCB6 inh 2,VLA-4 mod pick
Cn1cc([N+](=O)[O-])c(C(=O)Nc2ccn(Cc3c(F)c(F)cc(F)c3F)n2)n1,-,-,-,-,.
CC(=O)NCCN=Cc1sc2ccccc2c1O,-,-,-,-,.
S=C(NCC1CCCO1)Nc1ccccc1 (stereo not given),-,-,-,-,.
Cc1ccc(C(=O)COC(=O)COc2ccccc2[N+](=O)[O-])s1,-,-,-,-,.
Cc1cc(C)cc(N(CC(=O)Nc2cc(C)ccc2C)S(=O)(=O)c2c(C)[nH]c(=O)[nH]c2=O)c1,-,-,-,-,-
CCN(c1ccc(OCC(=O)OCC(=O)c2c(N)n(C)c(=O)n(C)c2=O)cc1)S(=O)(=O)c1ccccc1,-,-,-,-,.
COc1cc(C(=O)N/C(=C\c2cn(C)c3ccccc23)C(=O)NCCCn2ccnc2)cc(OC)c1OC,-,-,-,-,.
Nc1nc2c(ncn2[C@@H]2O[C@H](C(=O)NCCc3c[nH]c4ccccc34)[C@@H](O)[C@H]2O)c(=O)[nH]1,.,-,.,.,.
Cc1ccc(C)c(OCCC(=O)OCC(=O)NNC(=O)c2ccccc2)c1,-,-,-,-,.
Cc1cc(C)cc(N(CC(=O)Nc2ccc(Br)cc2)S(=O)(=O)c2c(C)[nH]c(=O)[nH]c2=O)c1,-,-,-,-,-
COc1ccc(N(C(=O)c2cnsn2)C(C(=O)NC2CCCCC2)c2ccncc2)cc1 (stereo not given),-,-,-,-,-
